Assay results taken from PubChem BioAssay (EPA / NIEHS).
Values joined by “and” are separate entries in the source; they are usually repeats but may differ in a detail not shown here. Equal values may be shown once. The source holds several records for some structures; these can differ, active in one and inactive in another. Active and inactive are the calls of the source. How the source made its calls: active means hit-call score of the fitted dose curve at least 0.9, where 1 is the maximum; inactive means score below 0.9.

Tests used:
[1] = read-out: Monokine induced gamma interferon (MIG), CXCL9 (gene 4283); assay: BSK_BE3C_MIG: BioMAP Diversity Plus: BE3C Assay for Monokine induced gamma interferon (MIG) Biomarker Activity (AID 2283035); conditions: primary human bronchial epithelial cells; actives raise or lower the signal
Summary of the method: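 ELISA quantified MIG after 24 h exposure of primary bronchial epithelial cultures, analysed in both directions relative to DMSO. Cytotoxicity tracked in parallel cultures by sulforhodamine B staining.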

[2] = read-out: Transforming growth factor beta 1 (TGFb1), TGFB1 (gene 7040); assay: BSK_BE3C_TGFb1: BioMAP Diversity Plus: BE3C Assay for Transforming growth factor beta 1 (TGFb1) Biomarker Activity (AID 2283036); conditions: primary human bronchial epithelial cells; actives raise or lower the signal
Summary of the method: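 Bronchial epithelial primary cells are treated with test chemical, then TGF-b1 is quantified by ELISA after 24 hours. Values derive from bidirectional fitting against DMSO, with cytotoxicity checked by SRB staining in parallel cultures.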

[3] = read-out: Plasminogen activator inhibitor-1 (PAI1), SERPINE1 (gene 5054); assay: BSK_BE3C_PAI1: BioMAP Diversity Plus: BE3C Assay for Plasminogen activator inhibitor-1 (PAI1) Biomarker Activity (AID 2283037); conditions: primary human bronchial epithelial cells; actives raise or lower the signal
Summary of the method: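 Values derive from bidirectional fitting against DMSO baseline of PAI-1 levels, measured by ELISA in human bronchial epithelial cells 24 h after compound addition.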

[4] = read-out: urokinase plasminogen activator (uPA), PLAU (gene 5328); assay: BSK_BE3C_uPA: BioMAP Diversity Plus: BE3C Assay for urokinase plasminogen activator (uPA) Biomarker Activity (AID 2283038); conditions: primary human bronchial epithelial cells; actives raise or lower the signal
Summary of the method: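 Measured by ELISA: uPA from human primary bronchial epithelial cells 24 h after chemical treatment. Values derive from bidirectional curve fitting with DMSO serving as negative control. Total protein by SRB staining in parallel wells flagged overt cytotoxicity.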

[5] = read-out: Urokinase-type plasminogen activator receptor (uPAR), PLAUR (gene 5329); assay: BSK_BE3C_uPAR: BioMAP Diversity Plus: BE3C Assay for Urokinase-type plasminogen activator receptor (uPAR) Biomarker Activity (AID 2283039); conditions: primary human bronchial epithelial cells; actives raise or lower the signal
Summary of the method: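 Steps: dose human primary bronchial epithelial cells, incubate 24 h, measure uPAR by ELISA, then fit gain- or loss-of-signal response bidirectionally relative to DMSO.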

[6] = read-out: Interleukin-6 (IL6), IL6 (gene 3569); assay: BSK_CASM3C_IL6: BioMAP Diversity Plus: CASM3C Assay for Interleukin-6 (IL6) Biomarker Activity for (AID 2283040); conditions: primary human coronary artery smooth muscle cells; actives raise or lower the signal
[7] = read-out: Tissue plasminogen activator (tPA), PLAT (gene 5327); assay: BSK_BE3C_tPA: BioMAP Diversity Plus: BE3C Assay for Tissue plasminogen activator (tPA) Biomarker Activity (AID 2283041); conditions: primary human bronchial epithelial cells; actives raise or lower the signal
Summary of the method: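 Gain- or loss-of-signal in tPA, measured by ELISA, derived by bidirectional fitting against DMSO. Cells: human primary bronchial epithelial; read at 24 h after chemical dosing.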

[8] = read-out: Interleukin-8 (IL8), CXCL8 (gene 3576); assay: BSK_CASM3C_IL8: BioMAP Diversity Plus: CASM3C Assay for Interleukin-8 (IL8) Biomarker Activity (AID 2283042); conditions: primary human coronary artery smooth muscle cells; actives raise or lower the signal;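 further: IL-8 protein level quantified by ELISA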
[9] = read-out: Human Leukocyte Antigen - DR isotype (HLADR), HLA-DRA (gene 3122); assay: BSK_CASM3C_HLADR: BioMAP Diversity Plus: CASM3C Assay for Human Leukocyte Antigen - DR isotype (HLADR) Biomarker Activity (AID 2283043); conditions: primary human coronary artery smooth muscle cells; actives raise or lower the signal;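 further: cell-surface HLA-DR protein level quantified by ELISA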
[10] = read-out: Macrophage colony-stimulating factor (MCSF), CSF1 (gene 1435); assay: BSK_CASM3C_MCSF: BioMAP Diversity Plus: CASM3C Assay for Macrophage colony-stimulating factor (MCSF) Biomarker Activity (AID 2283044); conditions: primary human coronary artery smooth muscle cells; actives raise or lower the signal;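 further: M-CSF protein amount quantified by ELISA after 24 h exposure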
[11] = read-out: Low-density lipoprotein receptor (LDLR), LDLR (gene 3949); assay: BSK_CASM3C_LDLR: BioMAP Diversity Plus: CASM3C Assay for Low-density lipoprotein receptor (LDLR) Biomarker Activity (AID 2283045); conditions: primary human coronary artery smooth muscle cells; actives raise or lower the signal;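 further: LDLR protein level on the cell surface quantified by ELISA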
[12] = read-out: Monocyte Chemoattractant Protein-1 (MCP1), CCL2 (gene 6347); assay: BSK_CASM3C_MCP1: BioMAP Diversity Plus: CASM3C Assay for Monocyte Chemoattractant Protein-1 (MCP1) Biomarker Activity (AID 2283046); conditions: primary human coronary artery smooth muscle cells; actives raise or lower the signal;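 further: MCP-1 level quantified by ELISA 24 h after dosing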
[13] = BSK_CASM3C_Proliferation: Cell Proliferation Assessment in the BioMAP Diversity Plus: CASM3C Assay (AID 2283047); conditions: primary human coronary artery smooth muscle cells;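 further: sulforhodamine B total protein stain as relative cell number at 560 nm; sub-confluent cells exposed 48 h before staining; fitted both ways against DMSO so gain or loss of cell number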
[14] = read-out: Monokine induced gamma interferon (MIG), CXCL9 (gene 4283); assay: BSK_CASM3C_MIG: BioMAP Diversity Plus: CASM3C Assay for Monokine induced gamma interferon (MIG) Biomarker Activity (AID 2283048); conditions: primary human coronary artery smooth muscle cells; actives raise or lower the signal;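 further: MIG protein level measured by ELISA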
[15] = read-out: serum amyloid A (SAA), SAA1 (gene 6288); assay: BSK_CASM3C_SAA: BioMAP Diversity Plus: CASM3C Assay for serum amyloid A (SAA) Biomarker Activity (AID 2283049); conditions: primary human coronary artery smooth muscle cells; actives raise or lower the signal;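 further: SAA protein level quantified by ELISA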
[16] = BSK_CASM3C_SRB: Viability Assessment in the BioMAP Diversity Plus: CASM3C Assay (AID 2283050); conditions: primary human coronary artery smooth muscle cells;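 further: total protein by SRB staining as cytotoxicity measure in parallel cultures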
[17] = read-out: Thrombomodulin, THBD (gene 7056); assay: BSK_CASM3C_Thrombomodulin: BioMAP Diversity Plus: CASM3C Assay for Thrombomodulin Biomarker Activity (AID 2283051); conditions: primary human coronary artery smooth muscle cells; actives raise or lower the signal;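 further: thrombomodulin protein level measured by ELISA 24 h after dosing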
[18] = read-out: Tissue Factor, F3 (gene 2152); assay: BSK_CASM3C_TissueFactor: BioMAP Diversity Plus: CASM3C Assay for Tissue Factor Biomarker Activity (AID 2283052); conditions: primary human coronary artery smooth muscle cells; actives raise or lower the signal;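 further: cell surface tissue factor protein level read by ELISA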
[19] = read-out: Interferon-gamma inducible Protein 10 (IP10), CXCL10 (gene 3627); assay: BSK_hDFCGF_IP10: BioMAP Diversity Plus: hDFCGF Assay for Interferon-gamma inducible Protein 10 (IP10) Biomarker Activity (AID 2283053); conditions: primary human foreskin fibroblasts; actives raise or lower the signal
Summary of the method: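 Cells: human dermal foreskin fibroblasts. Exposure: 24 h post-dosing. Detection: IP-10 ELISA, with values expressed against DMSO controls and fitted in both directions.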

[20] = read-out: Urokinase-type plasminogen activator receptor (uPAR), PLAUR (gene 5329); assay: BSK_CASM3C_uPAR: BioMAP Diversity Plus: CASM3C Assay for Urokinase-type plasminogen activator receptor (uPAR) Biomarker Activity (AID 2283054); conditions: primary human coronary artery smooth muscle cells; actives raise or lower the signal;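 further: cell-surface uPAR protein level quantified by ELISA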

Measured: AC50

CC[C@H](C)C(=O)O[C@H]1C[C@@H](C)C=C2C=C[C@H](C)[C@H](CC[C@@H]3C[C@@H](O)CC(=O)O3)[C@H]21
inactive: [6] | [8] | [10] | [11] | [14] | [15] | [16] | [18] | [20]
active: [1] 36.1 µM | [2] 34 µM | [3] 28.8 µM | [4] 32.1 µM | [5] 30.9 µM | [7] 25.6 µM | [9] 19.9 µM | [12] 19.9 µM | [13] 6.08 µM | [17] 0.147 µM | [19] 35.3 µM

Cn1cnc([N+](=O)[O-])c1Sc1ncnc2nc[nH]c12
active: [7] 6.7 µM | [9] 11.3 µM | [13] 10.2 µM and 12 µM and 4.25 µM | [19] 4.43 µM and 7.98 µM
inactive: [1] | [2] | [3] | [4] | [5] | [6] | [7] | [8] | [9] | [10] | [11] | [12] | [14] | [15] | [16] | [17] | [18] | [19] | [20]

Cc1ccc(C)c(O)c1
inactive: all assays above

CCn1nc(Cc2ccccc2)cc1C1CCN(C[C@H]2C[C@H](N(C)[C@@H](C(=O)O)C(C)C)C[C@@H]2c2cccc(F)c2)CC1
inactive: all assays above

CCCC(=O)OCC
inactive: all assays above
